Results taken from the supplement of paper PMC11732987, “Enantioselective OTUD7B fragment discovery through chemoproteomics screening and high-throughput optimisation” (Communications Chemistry, 2025).

Key:
Assay in all cases: log2 ratio of Biotin-Ahx-Ub-VS probe labelling (fragment/DMSO); higher = less target engagement (more negative = stronger competition), active = hit call of the paper (q ≤ 0.05, log2 ratio ≤ -1)
Details in all cases: compound concentration: 200 uM; treatment time: 3 h
USP9X = USP9X (UniProt Q93008)
How it was run: (§1)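 Labelled DUBs from HEK293T lysate were NeutrAvidin-enriched, digested with LysC and trypsin, and run by diaPASEF LC-MS/MS. Before that, each 495 µg sample in Tris/CHAPS/IGEPAL buffer with protease inhibitors was treated in triplicate with fragment at 200 µM or vehicle for 3 h, then with Biotin-Ahx-Ub-VS at 0.5 µM final for 1 h. Values are average log2 ratios of fragment over vehicle by unpaired t-test, based on global-median-normalised Spectronaut label-free quantities from proteins with ≥2 unique peptides.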

UniProt O00487 = target: UniProt O00487
How it was run: as §1

UniProt O00507 = target: UniProt O00507
How it was run: as §1

UniProt P51784 = target: UniProt P51784
How it was run: as §1

UniProt Q5T2D3 = target: T1, UniProt Q5T2D3
T1 sequence (whole entry): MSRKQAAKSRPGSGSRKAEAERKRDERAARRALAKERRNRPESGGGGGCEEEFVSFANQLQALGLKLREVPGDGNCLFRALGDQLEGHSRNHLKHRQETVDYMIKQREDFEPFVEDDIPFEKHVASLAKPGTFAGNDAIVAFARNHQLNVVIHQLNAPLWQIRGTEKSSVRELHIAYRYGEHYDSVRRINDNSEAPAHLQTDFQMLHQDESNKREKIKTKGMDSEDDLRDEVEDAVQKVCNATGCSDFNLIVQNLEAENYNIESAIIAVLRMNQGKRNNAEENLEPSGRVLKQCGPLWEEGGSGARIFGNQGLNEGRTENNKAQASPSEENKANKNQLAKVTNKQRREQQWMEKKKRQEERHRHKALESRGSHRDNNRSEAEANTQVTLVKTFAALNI
How it was run: as §1

UniProt Q8TE49 = target: T2, UniProt Q8TE49
T2 sequence (whole entry): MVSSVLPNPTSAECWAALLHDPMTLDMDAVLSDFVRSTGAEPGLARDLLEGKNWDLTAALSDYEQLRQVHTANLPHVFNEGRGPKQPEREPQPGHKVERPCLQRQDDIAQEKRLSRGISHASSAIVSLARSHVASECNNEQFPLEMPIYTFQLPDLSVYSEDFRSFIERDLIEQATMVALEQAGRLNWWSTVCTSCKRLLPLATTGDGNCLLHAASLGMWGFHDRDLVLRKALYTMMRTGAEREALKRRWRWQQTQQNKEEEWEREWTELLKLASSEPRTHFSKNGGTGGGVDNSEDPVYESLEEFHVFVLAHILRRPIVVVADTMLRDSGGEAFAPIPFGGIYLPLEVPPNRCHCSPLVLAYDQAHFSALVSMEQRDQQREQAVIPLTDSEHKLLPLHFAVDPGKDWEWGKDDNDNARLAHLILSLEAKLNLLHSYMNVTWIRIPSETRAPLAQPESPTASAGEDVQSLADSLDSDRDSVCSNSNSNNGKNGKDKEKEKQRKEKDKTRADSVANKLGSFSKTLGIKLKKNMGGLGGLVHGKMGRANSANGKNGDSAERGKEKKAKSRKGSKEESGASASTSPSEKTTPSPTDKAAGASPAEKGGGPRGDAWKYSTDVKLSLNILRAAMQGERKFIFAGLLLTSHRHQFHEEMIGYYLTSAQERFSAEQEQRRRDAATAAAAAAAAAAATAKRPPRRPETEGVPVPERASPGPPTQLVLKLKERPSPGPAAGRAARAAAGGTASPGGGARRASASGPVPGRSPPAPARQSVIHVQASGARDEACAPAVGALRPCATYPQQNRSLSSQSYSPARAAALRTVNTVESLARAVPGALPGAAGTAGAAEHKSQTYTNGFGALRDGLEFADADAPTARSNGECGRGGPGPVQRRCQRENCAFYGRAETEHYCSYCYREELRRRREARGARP
How it was run: as §1

UniProt Q9P2H5 = target: T3, UniProt Q9P2H5
T3 sequence (whole entry): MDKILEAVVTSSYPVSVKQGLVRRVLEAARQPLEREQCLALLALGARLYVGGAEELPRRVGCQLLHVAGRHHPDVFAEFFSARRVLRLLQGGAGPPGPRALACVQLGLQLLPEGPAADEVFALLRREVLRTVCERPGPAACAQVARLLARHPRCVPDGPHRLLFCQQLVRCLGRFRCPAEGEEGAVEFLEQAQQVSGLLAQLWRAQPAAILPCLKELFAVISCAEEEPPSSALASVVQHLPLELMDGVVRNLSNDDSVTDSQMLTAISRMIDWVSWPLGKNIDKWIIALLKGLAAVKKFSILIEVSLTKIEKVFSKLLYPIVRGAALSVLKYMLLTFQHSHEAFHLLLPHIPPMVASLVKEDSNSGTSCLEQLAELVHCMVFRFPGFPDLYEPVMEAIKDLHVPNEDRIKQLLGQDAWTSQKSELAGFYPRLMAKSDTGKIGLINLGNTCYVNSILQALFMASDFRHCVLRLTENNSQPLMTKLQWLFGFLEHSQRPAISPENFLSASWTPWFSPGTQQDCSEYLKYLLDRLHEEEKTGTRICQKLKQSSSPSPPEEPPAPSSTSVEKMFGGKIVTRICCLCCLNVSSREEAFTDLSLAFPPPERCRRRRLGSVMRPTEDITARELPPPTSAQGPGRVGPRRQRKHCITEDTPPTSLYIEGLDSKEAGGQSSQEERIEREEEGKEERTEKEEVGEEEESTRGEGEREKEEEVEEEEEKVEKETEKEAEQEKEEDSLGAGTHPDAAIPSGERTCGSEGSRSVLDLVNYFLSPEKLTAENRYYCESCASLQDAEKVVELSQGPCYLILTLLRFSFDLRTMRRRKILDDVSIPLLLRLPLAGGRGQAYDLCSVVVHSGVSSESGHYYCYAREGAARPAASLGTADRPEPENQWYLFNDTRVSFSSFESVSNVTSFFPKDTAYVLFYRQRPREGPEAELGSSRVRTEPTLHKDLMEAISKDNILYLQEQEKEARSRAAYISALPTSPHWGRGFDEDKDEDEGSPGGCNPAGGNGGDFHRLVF
How it was run: as §1

UniProt Q9UGI0 = target: T4, UniProt Q9UGI0
T4 sequence (whole entry): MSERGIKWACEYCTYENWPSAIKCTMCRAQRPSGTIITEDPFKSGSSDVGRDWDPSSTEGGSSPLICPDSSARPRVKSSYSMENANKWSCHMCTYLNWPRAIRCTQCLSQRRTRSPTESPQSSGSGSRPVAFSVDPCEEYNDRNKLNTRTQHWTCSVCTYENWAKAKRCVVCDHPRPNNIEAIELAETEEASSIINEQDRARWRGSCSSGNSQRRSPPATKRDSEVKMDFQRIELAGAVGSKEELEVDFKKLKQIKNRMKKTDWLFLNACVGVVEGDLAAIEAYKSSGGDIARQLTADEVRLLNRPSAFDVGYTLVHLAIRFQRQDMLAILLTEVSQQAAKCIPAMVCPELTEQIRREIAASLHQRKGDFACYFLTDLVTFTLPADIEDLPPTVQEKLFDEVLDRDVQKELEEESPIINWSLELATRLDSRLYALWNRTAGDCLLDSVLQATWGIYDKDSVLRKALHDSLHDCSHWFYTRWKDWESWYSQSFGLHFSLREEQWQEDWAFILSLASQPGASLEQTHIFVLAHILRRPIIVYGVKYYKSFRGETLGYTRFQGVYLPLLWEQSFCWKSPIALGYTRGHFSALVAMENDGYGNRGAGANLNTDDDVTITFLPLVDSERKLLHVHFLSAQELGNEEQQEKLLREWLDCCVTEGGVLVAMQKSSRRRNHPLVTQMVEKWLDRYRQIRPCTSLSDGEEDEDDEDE
How it was run: as §1

YOD1 = target: T5, YOD1 (UniProt Q5VVQ6)
T5 sequence (whole entry): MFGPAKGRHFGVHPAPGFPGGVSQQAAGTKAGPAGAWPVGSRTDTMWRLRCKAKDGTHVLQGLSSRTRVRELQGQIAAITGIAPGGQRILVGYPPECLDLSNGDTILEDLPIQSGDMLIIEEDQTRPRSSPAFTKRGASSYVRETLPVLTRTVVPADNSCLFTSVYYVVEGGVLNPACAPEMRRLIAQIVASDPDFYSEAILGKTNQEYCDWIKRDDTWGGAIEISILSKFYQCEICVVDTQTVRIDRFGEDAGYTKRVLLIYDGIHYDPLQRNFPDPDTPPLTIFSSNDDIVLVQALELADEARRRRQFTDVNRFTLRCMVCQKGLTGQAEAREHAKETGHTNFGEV
How it was run: as §1

Measured: log2 ratio of Biotin-Ahx-Ub-VS probe labelling

UniProt O00487, sequence (O00487 whole entry): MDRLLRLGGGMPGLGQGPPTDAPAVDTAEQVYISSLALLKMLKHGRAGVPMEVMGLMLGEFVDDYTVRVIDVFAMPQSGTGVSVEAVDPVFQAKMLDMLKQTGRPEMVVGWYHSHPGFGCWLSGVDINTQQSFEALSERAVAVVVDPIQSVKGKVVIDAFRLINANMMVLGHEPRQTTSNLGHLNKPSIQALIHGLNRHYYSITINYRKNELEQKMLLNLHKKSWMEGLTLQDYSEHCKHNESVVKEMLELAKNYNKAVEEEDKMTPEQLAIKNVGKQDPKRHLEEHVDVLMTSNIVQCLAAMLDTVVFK
UniProt P51784, sequence (P51784 whole entry): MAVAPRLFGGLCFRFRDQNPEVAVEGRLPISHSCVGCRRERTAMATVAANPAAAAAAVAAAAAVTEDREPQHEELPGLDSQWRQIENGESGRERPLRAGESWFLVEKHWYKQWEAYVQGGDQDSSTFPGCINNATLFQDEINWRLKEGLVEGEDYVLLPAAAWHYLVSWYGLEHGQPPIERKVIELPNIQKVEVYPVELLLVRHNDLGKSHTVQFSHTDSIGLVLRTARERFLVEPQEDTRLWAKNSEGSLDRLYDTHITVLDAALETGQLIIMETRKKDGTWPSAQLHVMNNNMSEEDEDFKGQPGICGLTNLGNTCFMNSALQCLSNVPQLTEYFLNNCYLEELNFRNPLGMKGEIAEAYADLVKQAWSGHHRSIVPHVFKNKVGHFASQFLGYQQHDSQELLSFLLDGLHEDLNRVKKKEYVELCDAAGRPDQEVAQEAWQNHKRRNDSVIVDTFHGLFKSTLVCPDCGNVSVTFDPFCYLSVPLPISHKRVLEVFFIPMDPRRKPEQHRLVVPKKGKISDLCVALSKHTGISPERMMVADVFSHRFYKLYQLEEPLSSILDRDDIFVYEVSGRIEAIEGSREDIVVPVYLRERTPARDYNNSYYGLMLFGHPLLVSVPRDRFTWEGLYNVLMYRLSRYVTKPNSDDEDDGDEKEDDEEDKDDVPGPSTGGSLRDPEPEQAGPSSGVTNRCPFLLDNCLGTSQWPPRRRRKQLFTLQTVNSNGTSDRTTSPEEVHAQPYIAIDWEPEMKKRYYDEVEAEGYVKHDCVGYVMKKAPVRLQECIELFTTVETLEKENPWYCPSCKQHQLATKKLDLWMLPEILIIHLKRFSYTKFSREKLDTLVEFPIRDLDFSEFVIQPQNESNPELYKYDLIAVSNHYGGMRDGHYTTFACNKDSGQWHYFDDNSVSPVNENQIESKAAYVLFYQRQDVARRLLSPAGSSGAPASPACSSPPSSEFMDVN
UniProt O00507, sequence (O00507 whole entry): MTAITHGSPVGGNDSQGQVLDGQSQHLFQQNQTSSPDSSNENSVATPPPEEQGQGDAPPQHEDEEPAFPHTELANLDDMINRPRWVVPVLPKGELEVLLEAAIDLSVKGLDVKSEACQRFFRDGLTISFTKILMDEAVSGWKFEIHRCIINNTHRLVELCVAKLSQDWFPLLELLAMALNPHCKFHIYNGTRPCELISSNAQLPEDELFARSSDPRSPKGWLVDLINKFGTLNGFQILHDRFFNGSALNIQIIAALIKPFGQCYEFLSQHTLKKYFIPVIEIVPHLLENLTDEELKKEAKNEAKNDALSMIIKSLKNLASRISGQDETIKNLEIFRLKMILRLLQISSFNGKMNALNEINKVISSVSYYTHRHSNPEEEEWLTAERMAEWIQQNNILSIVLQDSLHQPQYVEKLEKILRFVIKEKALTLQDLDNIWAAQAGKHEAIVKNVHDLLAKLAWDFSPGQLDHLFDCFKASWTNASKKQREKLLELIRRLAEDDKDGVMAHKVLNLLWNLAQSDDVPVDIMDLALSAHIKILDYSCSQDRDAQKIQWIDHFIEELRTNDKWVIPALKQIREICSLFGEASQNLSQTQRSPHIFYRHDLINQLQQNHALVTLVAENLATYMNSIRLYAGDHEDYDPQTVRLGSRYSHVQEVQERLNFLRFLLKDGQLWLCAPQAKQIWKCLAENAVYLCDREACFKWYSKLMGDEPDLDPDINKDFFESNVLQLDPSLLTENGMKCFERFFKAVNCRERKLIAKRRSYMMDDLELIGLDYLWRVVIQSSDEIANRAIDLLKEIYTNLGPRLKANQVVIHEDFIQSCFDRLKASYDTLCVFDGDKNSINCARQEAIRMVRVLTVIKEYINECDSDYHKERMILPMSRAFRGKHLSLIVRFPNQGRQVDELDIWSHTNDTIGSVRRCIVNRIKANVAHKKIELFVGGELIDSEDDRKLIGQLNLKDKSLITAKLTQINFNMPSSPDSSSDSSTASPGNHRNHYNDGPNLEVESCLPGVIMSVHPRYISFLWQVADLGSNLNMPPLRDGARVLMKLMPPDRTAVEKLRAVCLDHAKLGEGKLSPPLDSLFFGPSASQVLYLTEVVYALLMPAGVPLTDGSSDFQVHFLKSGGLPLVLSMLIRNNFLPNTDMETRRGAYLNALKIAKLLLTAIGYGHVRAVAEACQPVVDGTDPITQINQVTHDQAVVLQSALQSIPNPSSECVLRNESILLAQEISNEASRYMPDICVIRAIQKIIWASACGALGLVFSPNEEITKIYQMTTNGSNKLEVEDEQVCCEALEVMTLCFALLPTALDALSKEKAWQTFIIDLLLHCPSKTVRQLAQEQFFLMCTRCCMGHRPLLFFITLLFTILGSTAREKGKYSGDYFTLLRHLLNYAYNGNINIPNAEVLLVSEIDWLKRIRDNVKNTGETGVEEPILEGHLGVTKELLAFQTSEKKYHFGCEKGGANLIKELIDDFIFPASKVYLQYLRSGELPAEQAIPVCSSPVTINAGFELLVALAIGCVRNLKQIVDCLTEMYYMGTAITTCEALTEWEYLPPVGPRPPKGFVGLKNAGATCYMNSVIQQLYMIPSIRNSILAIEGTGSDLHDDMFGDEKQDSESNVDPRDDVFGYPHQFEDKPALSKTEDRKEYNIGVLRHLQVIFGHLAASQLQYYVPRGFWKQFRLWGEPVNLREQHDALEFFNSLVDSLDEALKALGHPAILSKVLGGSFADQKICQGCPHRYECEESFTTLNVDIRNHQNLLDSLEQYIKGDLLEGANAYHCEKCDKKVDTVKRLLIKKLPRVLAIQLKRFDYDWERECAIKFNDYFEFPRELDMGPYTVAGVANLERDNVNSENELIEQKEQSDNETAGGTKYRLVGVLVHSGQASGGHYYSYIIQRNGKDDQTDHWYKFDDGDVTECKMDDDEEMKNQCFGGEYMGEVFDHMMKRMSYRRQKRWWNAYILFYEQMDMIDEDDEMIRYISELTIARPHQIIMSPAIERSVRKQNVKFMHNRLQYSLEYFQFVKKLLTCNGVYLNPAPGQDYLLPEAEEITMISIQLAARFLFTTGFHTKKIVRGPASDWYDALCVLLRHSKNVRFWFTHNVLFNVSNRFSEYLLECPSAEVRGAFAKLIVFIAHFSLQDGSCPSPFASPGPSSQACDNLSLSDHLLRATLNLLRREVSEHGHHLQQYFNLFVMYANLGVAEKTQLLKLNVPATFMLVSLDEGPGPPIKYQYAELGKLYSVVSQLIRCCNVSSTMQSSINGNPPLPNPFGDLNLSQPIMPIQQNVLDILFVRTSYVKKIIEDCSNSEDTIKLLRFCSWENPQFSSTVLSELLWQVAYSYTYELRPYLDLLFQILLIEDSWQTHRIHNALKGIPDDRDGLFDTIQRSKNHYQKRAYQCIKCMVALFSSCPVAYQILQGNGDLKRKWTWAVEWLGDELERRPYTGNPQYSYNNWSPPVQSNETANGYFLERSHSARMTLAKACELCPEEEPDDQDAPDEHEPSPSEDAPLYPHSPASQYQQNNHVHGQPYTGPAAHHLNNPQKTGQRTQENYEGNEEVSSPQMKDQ

Cc1cc(C(=O)NC2CCN(C(=O)CCl)CC2)no1
inactive: USP9X -0.158 | UniProt O00487 -0.138 | UniProt O00507 -0.438 | UniProt P51784 -0.169 | UniProt Q5T2D3 -0.252 | UniProt Q8TE49 -0.394 | UniProt Q9P2H5 0.0224 | UniProt Q9UGI0 -0.0524 | YOD1 -0.256
